# In the supplement of paper PMC8728848:
# Substitutions are numbered along the chain they refer to. This is one part of a sample in which the strongest signals are shown more often than they occur.
# B1: Unk16A (Cellvibrio mixtus), Q336L6 (protein)
# chain: VAYNTTGASSSAASSSAPSSASSSSSSAAPVLLSQGRPVTASSNFQPAANAVDGNGGTRWESTHGVSPSWIMVDLGSSKNLSQVIIDWEAANAANYLVQASNNGMSWTTLKIITTGAFGDRTDTHSVAGNYRYVRIYATARSAGNQWGYSIWELKITGN
# B2: ZG16p (Homo sapiens), O60844 (protein)
# chain: ARSSSYSGEYGGGGGKRFSHSGNQLDGPITALRVRVNTYYIVGLQVRYGKVWSDYVGGRNGDLEEIFLHPGESVIQVSGKYKWYLKKLLFVTDKGRYLSFGKDSGTSFNAVPLHPNTVLRFISGRSGSLINAIGLHWDVYPSSCSRC
# B3: ZG16p (Homo sapiens), O60844 (protein)
# chain: B2 chain with Y84F, N131D
# How the values were obtained:
# Test in all cases: glycan array binding signal (z-score within array); higher = stronger binding
# [1] = target: Glc(a1-2)Glc(a1-2)Glc; conditions: glycan notation: IUPAC condensed, linker removed
# Procedure, shortened: (§1)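 From the Consortium for Functional Glycomics database, 3228 arrays were curated, keeping only those whose protein sequence was available. Binding is given as a within-array Z-score averaged across arrays sharing a protein sequence and across linkers. Negative Z-scores can be read as non-binding.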
# [2] = target: Glc(a1-4)Glc(a1-4)Glc(a1-4)Glc(a1-4)Glc(a1-4)Glc(a1-4)Glc(a1-4)Glc(a1-4)Glc(a1-4)Glc; conditions: glycan notation: IUPAC condensed, linker removed
# Procedure, shortened: as §1
# [3] = target: Glc(b1-2)Glc(b1-2)Glc(b1-2)Glc(b1-2)Glc; conditions: glycan notation: IUPAC condensed, linker removed
# Procedure, shortened: as §1
# [4] = target: Glc(b1-2)Glc(b1-2)Glc(b1-2)Glc(b1-2)Glc(b1-2)Glc(b1-2)Glc(b1-2)Glc(b1-2)Glc; conditions: glycan notation: IUPAC condensed, linker removed
# Procedure, shortened: as §1
# [5] = target: Glc(b1-2)Glc(b1-2)Glc(b1-2)Glc(b1-2)Glc(b1-2)Glc(b1-2)Glc(b1-2)Glc(b1-2)Glc(b1-2)Glc(b1-2)Glc; conditions: glycan notation: IUPAC condensed, linker removed
# Procedure, shortened: as §1
# [6] = target: Glc(b1-3)[Glc(b1-6)]Glc(a1-3)Glc(b1-3)[Glc(b1-6)]Glc; conditions: glycan notation: IUPAC condensed, linker removed
# Procedure, shortened: as §1
# [7] = target: Glc(b1-4)Glc(b1-4)Glc(b1-3)Glc; conditions: glycan notation: IUPAC condensed, linker removed
# Procedure, shortened: as §1
# [8] = target: Glc(b1-4)Glc(b1-4)Glc(b1-4)Glc(b1-4)Glc; conditions: glycan notation: IUPAC condensed, linker removed
# Procedure, shortened: as §1
# [9] = target: Glc(b1-4)Glc(b1-4)Glc(b1-4)Glc(b1-4)Glc(b1-4)Glc(b1-4)Glc(b1-4)Glc(b1-4)Glc(b1-4)Glc; conditions: glycan notation: IUPAC condensed, linker removed
# Procedure, shortened: as §1
# [10] = target: Glc(b1-4)Glc(b1-4)Glc(b1-4)Glc(b1-4)Glc(b1-4)Glc(b1-4)Glc(b1-4)Glc(b1-4)Glc(b1-4)Glc(b1-4)Glc(b1-4)Glc(b1-4)Glc; conditions: glycan notation: IUPAC condensed, linker removed
# Procedure, shortened: as §1
# [11] = target: Glc(b1-6)Glc(b1-6)Glc; conditions: glycan notation: IUPAC condensed, linker removed
# Procedure, shortened: as §1
# [12] = target: Glc(b1-6)Glc(b1-6)Glc(b1-6)Glc(b1-6)Glc(b1-6)Glc(b1-6)Glc(b1-6)Glc(b1-6)Glc(b1-6)Glc; conditions: glycan notation: IUPAC condensed, linker removed
# Procedure, shortened: as §1
# [13] = target: Gal(b1-4)GlcNAc(b1-2)Man(a1-6)[GlcNAc(b1-2)Man(a1-3)]Man(b1-4)GlcNAc(b1-4)[Fuc(a1-6)]GlcNAc; conditions: glycan notation: IUPAC condensed, linker removed
# Procedure, shortened: as §1
# [14] = target: Gal(b1-4)GlcNAc(b1-2)[Gal(b1-4)GlcNAc(b1-4)]Man(a1-3)[Gal(b1-4)GlcNAc(b1-2)[Gal(b1-4)GlcNAc(b1-6)]Man(a1-6)]Man(b1-4)GlcNAc(b1-4)GlcNAc; conditions: glycan notation: IUPAC condensed, linker removed; mutation: D151N
# Procedure, shortened: as §1
# [15] = target: GlcNAc(b1-2)Man(a1-3)[GlcNAc(b1-2)Man(a1-6)]Man(b1-4)GlcNAc(b1-4)GlcNAc; conditions: glycan notation: IUPAC condensed, linker removed; mutation: D151N
# Procedure, shortened: as §1
# [16] = target: GlcNAc(b1-2)[GlcNAc(b1-4)]Man(a1-3)[GlcNAc(b1-2)Man(a1-6)][GlcNAc(b1-4)]Man(b1-4)GlcNAc(b1-4)GlcNAc; conditions: glycan notation: IUPAC condensed, linker removed; mutation: D151N
# Procedure, shortened: as §1
# [17] = target: HexA(a1-3)GalNAc4S(b1-4)GlcA(b1-3)GalNAc4S(b1-4)GlcA(b1-3)GalNAc4S(b1-4)GlcA(b1-3)GalNAc4S(b1-4)GlcA(b1-3)GalNAc4S(b1-4)GlcA(b1-3)GalNAc4S(b1-4)GlcA(b1-3)GalNAc4S(b1-4)GlcA(b1-3)GalNAc4S; conditions: glycan notation: IUPAC condensed, linker removed; mutation: D151N
# Procedure, shortened: as §1
# [18] = target: Gal(b1-4)GlcNAc(b1-2)Man(a1-6)[Man(a1-3)]Man(b1-4)GlcNAc(b1-4)GlcNAc; conditions: glycan notation: IUPAC condensed, linker removed; mutation: Y104F
# Procedure, shortened: as §1
# [19] = target: Gal(b1-4)GlcNAc(b1-2)[Gal(b1-4)GlcNAc(b1-4)]Man(a1-3)[Fuc(a1-3)[Gal(b1-4)]GlcNAc(b1-2)Man(a1-6)]Man(b1-4)GlcNAc(b1-4)GlcNAc; conditions: glycan notation: IUPAC condensed, linker removed; mutation: Y104F
# Procedure, shortened: as §1
# [20] = target: Glc(b1-3)Glc(b1-3)Glc(b1-3)Glc(b1-3)Glc(b1-3)Glc; conditions: glycan notation: IUPAC condensed, linker removed; mutation: Y104F
# Procedure, shortened: as §1
# [21] = target: Man(a1-3)Man(b1-4)GlcNAc; conditions: glycan notation: IUPAC condensed, linker removed; mutation: Y104F
# Procedure, shortened: as §1
# [22] = target: Xyl(b1-2)[Man(a1-3)][Man(a1-6)]Man(b1-4)GlcNAc(b1-4)GlcNAc; conditions: glycan notation: IUPAC condensed, linker removed; mutation: Y104F
# Procedure, shortened: as §1
binder,measurement,setting,value
B1,glycan array binding signal (z-score),[1],-0.668
same,glycan array binding signal (z-score),[2],-0.662
same,glycan array binding signal (z-score),[3],2.23
same,glycan array binding signal (z-score),[4],3.49
same,glycan array binding signal (z-score),[5],2.77
same,glycan array binding signal (z-score),[6],4.32
same,glycan array binding signal (z-score),[7],-0.192
same,glycan array binding signal (z-score),[8],-0.479
same,glycan array binding signal (z-score),[9],-0.167
same,glycan array binding signal (z-score),[10],-0.398
same,glycan array binding signal (z-score),[11],-0.248
same,glycan array binding signal (z-score),[12],0.062
B2,glycan array binding signal (z-score),[13]; mutation: D151N,-0.565
same,glycan array binding signal (z-score),[14],-0.44
same,glycan array binding signal (z-score),[15],-0.565
same,glycan array binding signal (z-score),[16],-0.565
same,glycan array binding signal (z-score),[17],5.03
B3,glycan array binding signal (z-score),[13]; mutation: Y104F,-0.485
same,glycan array binding signal (z-score),[18],-0.485
same,glycan array binding signal (z-score),[19],-0.485
same,glycan array binding signal (z-score),[20],2.84
same,glycan array binding signal (z-score),[21],0.015
same,glycan array binding signal (z-score),[22],-0.331
